Screening results: PubChem BioAssay, National Center for Advancing Translational Sciences (NCATS)
KCNH2 WT inh: inhibitors of human wildtype KCNH2 potassium channel | U2OS, BacMam KCNH2, thallium flux FluxOr; hits give low values | hit rate 0.37% among 340,000 | Q12809 | AID 720551 | activity change, % at 1.84 µM;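 active means maximum activity change below -70%; inconclusive means maximum activity change between -70% and -50%; inactive means maximum activity change above -50%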; further: on the % scale 0 is the no-effect control and ±100 the full control effect
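U2OS cells transduced with wild-type KCNH2 virus are loaded with FluxOr dye for 45 min, and thallium flux is measured in kinetic reads before and after stimulation buffer. Rate constants are normalized to DMSO controls.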
CBFb-RUNX1 inh: CBF-beta/RUNX1 interaction disruption; Q01196+Q13951; AlphaScreen CBFb-His/RUNX1-biotin binding, biochemical; Potency, µM (highest dose often 59.8 µM), without a hit: top-dose activity, negative = inhibition, usual class: inhibitors; 230,000 tested, under 10 active; further: % of control where 0% means no effect
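Proteins preincubated together for 20 min at RT before compound addition; 15 min later, nickel and streptavidin beads were added and left 90 min prior to AlphaScreen measurement.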
KCNH2 3.1 block: KCNH2 3.1 (human) potassium channel inhibition; U2OS KCNH2 3.1, thallium flux FluxOr; hits give low values; activity change, % (tested at about 1.8 µM); hit rate 0.95% among 340,000;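 active means maximum activity change below -70%; inconclusive means maximum activity change from -70% to -50%; inactive means maximum activity change above -50%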;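 further: thallium influx rate constant from kinetic fluorescence after stimulation buffer; on the % scale 0 is the no-effect control and ±100 the full control effect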
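U2OS cells transduced with KCNH2 3.1 mutant virus (1.77 x 10^8 /mL, 4 h), plated overnight at 37 C, loaded 45 min with FluxOr dye plus Red40 quencher. Thallium flux rate constant from kinetic reads after stimulation buffer, normalised to controls.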
PLK1 PBD inh: inhibitors of human PLK1 polo-box domain binding; hit rate 2.8% among 360,000; Potency, µM, for the others: max response, negative = inhibition, most hits filed as inhibitors; Plk1 PBD binding of FITC phosphopeptide, fluorescence polarization; AID 720504; P53350; further: potency means the concentration at half of the fitted maximal effect; series mostly up to about 57 µM; on the % scale 0 is the no-effect control and ±100 the full control effect; nearly all actives have a fitted effect of over 65% in size
Target sequence (P53350 whole entry, looked up, the tested form may be a part): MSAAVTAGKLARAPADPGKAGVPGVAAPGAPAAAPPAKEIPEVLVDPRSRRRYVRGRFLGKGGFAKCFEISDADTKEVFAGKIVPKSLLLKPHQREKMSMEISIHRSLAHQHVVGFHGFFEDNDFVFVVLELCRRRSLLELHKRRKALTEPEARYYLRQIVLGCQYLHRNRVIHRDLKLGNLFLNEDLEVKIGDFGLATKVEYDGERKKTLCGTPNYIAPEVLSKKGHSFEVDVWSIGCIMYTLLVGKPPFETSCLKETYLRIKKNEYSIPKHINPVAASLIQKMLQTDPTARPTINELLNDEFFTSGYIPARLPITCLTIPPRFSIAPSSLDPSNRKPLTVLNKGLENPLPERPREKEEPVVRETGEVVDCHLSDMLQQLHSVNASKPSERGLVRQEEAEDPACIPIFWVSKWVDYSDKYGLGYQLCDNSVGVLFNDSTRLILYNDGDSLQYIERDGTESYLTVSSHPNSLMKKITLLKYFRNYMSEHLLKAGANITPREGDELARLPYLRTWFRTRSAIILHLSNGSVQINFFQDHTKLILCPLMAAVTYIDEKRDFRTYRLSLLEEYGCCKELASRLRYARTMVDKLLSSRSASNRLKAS
MBNL1-CUG inh: inhibitors of human MBNL1 binding to CUG repeat RNA. Q9NR56. TR-FRET MBNL1-His/biotin-(CUG)12 binding, 665/545 ratio. Potency, µM (top dose mostly 57.5 µM), for the others: top-dose activity change, negative = inhibition, actives largely listed as inhibitors. hit rate 0.036% among 280,000. AID 2675; active means well fitted inhibition curve with a large enough effect in the signal ratio, with a control signal flat, not every such curve was filed as active; inconclusive means small, poorly fitted or top-dose-only effect, or effect the other way, or a change in a side signal; inactive means no such curve, though single readings can be large or run the other way; the % refers to the signal ratio; further: potency means the concentration at half of the fitted maximal effect; on the % scale 0 is the no-effect control and ±100 the full control effect
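Compounds (final 92 nM to 58 uM) are added to His-tagged MBNL1 and biotin-(CUG)12, then terbium anti-His antibody and streptavidin-XL665 (5 nM final). After 60 min at room temperature, the 665/545 nm ratio is read.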
VDR inh: inhibitors of human vitamin D receptor; Potency, µM, without a hit: max response, negative = inhibition, hits mostly inhibitors; VDR-SRC2-3 peptide fluorescence polarization, 2 h; AID 504847; hit rate 0.93% among 400,000; further: potency means the concentration at half of the fitted maximal effect; on the % scale 0 is the no-effect control and ±100 the full control effect
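Two reagent solutions held at 4 deg C in the dark were dispensed, compounds pinned at 23 nl, and the mixture incubated 2 h at room temperature. Read-out: fluorescence polarization of VDR–SRC2-3 peptide binding.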
Active calls of the source: *; ? = inconclusive; . = not tested or not shown; ! = a repeat was not active; [ ] = dose if it differs, or a comment. An excerpt weighted towards active compounds, which were near 3.8% of everything screened. Unless noted, the call rests on the fitted dose curve; in most records, active means well fitted curve in the direction sought with a large enough effect; inconclusive means small, poorly fitted or top-dose-only effect, or another doubt; inactive means no such curve, though single readings can be large; an effect the other way counts as inactive or inconclusive.

SMILES	KCNH2 WT inh	CBFb-RUNX1 inh	KCNH2 3.1 block	PLK1 PBD inh	MBNL1-CUG inh	VDR inh
O=C(Nc1ccc(C(F)(F)F)cc1)c1ccccc1Br	-4	3%	14	24µM*	-6%	-1%
CCOc1ccc(/C=C/C(=O)Nc2sc3c(c2C(=O)OC)CCC3)cc1	.	.	.	.	.	-10%
COc1cc(C)c(S(=O)(=O)N2CCCC2)cc1C(C)C	3	14%	-11	27µM*	-6%	-9%
Cc1cccc([C@@H]2[C@@H]3C(=O)N(Cc4ccccc4)C(=O)[C@@H]3[C@]3(Cc4ccccc4)C(=O)N(c4cccc(Cl)c4)C(=O)N23)c1	-13	.	14	3%	.	-22%
CCc1ccc(NC(=O)NCCc2c(C)nn(C)c2C)cc1	.	.	.	.	.	8%
CCc1ccc(N2C(=O)C3CCCN3C2=S)cc1 (stereo unspecified)	9	.	0	12µM*	-1%	-12%
O=c1c2cc(F)ccc2sn1-c1ccc(F)cc1	2	.	0	3.4µM*	.	18µM*
CCOc1cccc2sc(N3CCN(C(=O)c4ccc5c(c4)CCCC5)CC3)nc12	.	.	.	.	.	17%
CCOC(=O)c1nn(-c2ccc(C)c(C)c2)c(=O)c2c(N)scc12	7	-1%	-10	17µM*	?	8%
CC(/C=C\c1cccnc1)=C/C(=O)O	-1	-17%	-77*!	-17%	7%	16%
Cc1ccc(OCCSc2nc3ccccc3n2CC(=O)N2CCCCC2)cc1C	.	.	.	.	.	6%
CCCCN(CC)CCNC(=O)CCn1cnc2onc(-c3ccc(F)cc3)c2c1=O	.	.	.	.	.	12%
O=C1NC(=S)NC(=O)C1=Cc1ccccc1C(=O)O	0	.	-6	24µM*	.	?
CCCCC(CC)COC(=O)CC(C(=O)OCC(CC)CCCC)S(=O)(=O)O (stereo unspecified)	.	1%	.	.	.	25µM*
Cc1ncc([N+](=O)[O-])n1CCOC(=O)NC(NCc1cccnc1)C(Cl)(Cl)Cl (stereo unspecified)	-11	4%	-1	27µM*	27%	?
O=c1/c(=C\c2cc([N+](=O)[O-])cc([N+](=O)[O-])c2O)sc2nc3ccccc3n12	-2	?	-1	?	?	40µM*
O=S(=O)(c1ccc2c(c1)CCCC2)N1CCN(c2nc(-c3ccccc3)nc3ccccc23)CC1	.	.	.	.	.	-1%
O=[N+]([O-])c1ccc(Cl)cc1C=NNc1ccccn1	8	.	.	0%	.	14%
COc1ccccc1OCc1ccc(C(=O)Nc2cc(OC)c(OC)c(OC)c2)o1	-129*	.	14	0%	11%	-13%
O=C(c1cnccn1)N1CCC[C@@]2(CCN(c3cccc(-c4ccccc4)c3)C2)C1	.	.	.	.	.	28µM*
COc1ccc(NC(=O)COc2ccc(-c3nn(C)c(=O)c4ccccc34)cc2)cc1	6	11%	-15	24µM*	4%	?
Cc1cccc(-c2nc3c(cnn3-c3ccccc3)c(=O)n2-c2cccc(Cl)c2)c1	.	.	.	.	.	4%
COc1ccc(C(=O)c2ccccc2)cc1	-13	12%	10	-11%	6%	11%
CC(C)(C)c1ccc(O)c(N=Cc2cc3c(cc2[N+](=O)[O-])OCO3)c1	-5	.	9	27µM*	?	?
CC1(C(=O)NS(=O)(=O)Cc2cccc(Cl)c2)CCN1C(=O)CCc1ccccc1 (stereo unspecified)	.	.	.	-3%	.	.
SMILES	KCNH2 WT inh	CBFb-RUNX1 inh	KCNH2 3.1 block	PLK1 PBD inh	MBNL1-CUG inh	VDR inh
CCNCCNC(=O)c1c(O)c2cccc3c2n(c1=O)CCC3	-179*	5%	8	-10%	-14%	7%
COc1cc(OC)c2c(c1C(CCN1CCN(c3ccccc3)CC1)c1ccc(N(C)C)cc1)OC(=O)CC2c1ccc(N(C)C)cc1 (stereo unspecified)	.	.	.	.	.	-6%
CC(=O)Nc1ccc(OCCOc2ccc(/C=C3/C(=N)N4C=CSC4=NC3=O)cc2)cc1	11	-21%	10	3.4µM*	16%	?
O=C(c1ccc(C(F)(F)F)cc1)C1CCCN(Cc2cccn2-c2ncccn2)C1 (stereo unspecified)	-112*	-5%	-111*	-13%	-3%	19%
CCCCCCCCCCCCCCCC(=O)N[C@@H](COP(=O)(O)O)C(=O)O	.	-15%	.	.	.	13µM*
CC(=O)c1ccc(Nc2nc(-c3sc(C)nc3C)cs2)cc1	-134*	.	5	-6%	.	.
COc1ccccc1N1CCN(Cc2cc(=O)c(OCC(=O)NC(C)C)co2)CC1	9	.	3	9.5µM*	-3%	?
CSCc1nnc(NC(=O)c2ccc(S(=O)(=O)N(C)C)cc2)o1	-7	?	8	13µM*	.	-13%
COc1ccccc1C(=O)NCCC(=O)Nc1nc2ccccc2[nH]1	-2	.	11	0%	.	-9%
CC(=O)c1c(C)[nH]c(C(=O)CSc2nnc(-c3cccs3)n2Cc2ccccc2)c1C	-11	1%	-2	17µM*	0%	?
CCCOC(=O)c1c(N)sc(C(=O)OCC)c1C	1	5%	-3	?	32%	-9%
COC(=O)c1ccc(OC(=O)N2CCOCC2)cc1	-5	.	-2	-1%	7%	2%
CCOc1ccc(NC(=S)c2ccc3ccccc3n2)cc1	18	.	3	2.7µM*	-5%	11%
O=C1CC(=O)N(CCNc2ncc(C(F)(F)F)cc2Cl)C(=O)N1	-4	-8%	9	4%	3%	-18%
Cc1nc2ccc(S(=O)(=O)NC(C(=O)N3CCCC3)C(C)C)cc2s1 (stereo unspecified)	3	1%	5	30µM*	1%	-30%
COc1ccc(-c2ccnc3nc(N4CCOCC4)nn23)cc1	-4	9%	-108*	-6%	-1%	-2%
Cc1cc([N+](=O)[O-])nn1CC(=O)Nc1sc2c(c1C(N)=O)CCCC2	0	-9%	7	-27%	12%	3%
Cc1nnc(N2C(=O)C(O)=C(C(=O)c3ccco3)C2c2cccc([N+](=O)[O-])c2)s1 (stereo unspecified)	-3	.	7	-6%	1%	-13%
Cc1ccc(NCC(=O)N/N=C/c2ccc(OC(=O)c3ccco3)cc2)cc1	-13	-11%	-29	-3%	-2%	0%
C=C1CCN([C@@H](Cc2ccccc2)C(=O)NCc2ccc(Cl)cc2)S(=O)(=O)c2ccccc21	-15	.	-70*	-2%	.	-18%
O=C(CCOc1ccccc1)N(Cc1cccnc1)c1nc2c(F)cccc2s1	.	.	.	.	.	9%
Cc1cc(C)c(S(=O)(=O)NCC23C=CC(O2)C2C(=O)N(c4ccccc4)C(=O)C23)c(C)c1 (stereo unspecified)	6	1%	3	-8%	3%	?
COc1ccc(-n2nc3ccc(NC(=O)c4cccc(OCCC(C)C)c4)cc3n2)cc1	.	.	.	.	.	-16%
O=C(C#Cc1ccccc1)c1ccco1	-3	.	16	3.4µM*	?	22µM*
CCOC(=O)CN1C(=O)N[C@@H](c2ccccc2)[C@H](C(=O)OC)[C@H]1C	.	-4%[13.1 µM]	.	.	.	.
CC(C)CCNC(=O)c1ccc2c(c1)N(Cc1ccccc1F)C(=O)c1ccccc1S2=O (stereo unspecified)	.	.	.	.	.	-3%
Cc1cccc(NC(=O)C(Cc2ccccc2)n2cccc2)c1C (stereo unspecified)	.	.	.	.	.	-8%
Cn1cccc1/C=N/NC(=O)c1ccccn1	-1	5%	18	24µM*	-1%	?
Cc1ccc(C(=O)Nc2cccc([N+](=O)[O-])c2)cc1S(=O)(=O)Nc1cccc(C(=O)O)c1	-3	-2%	-11	15µM*	20%	-25%
O=c1[nH]c(=O)c2[nH]c(=S)[nH]c2[nH]1	8	.	17	8.4µM*	.	?
